Assay [1] addresses T1, Aurora kinase A (Homo sapiens) (UniProt O14965).
T1 sequence (whole entry): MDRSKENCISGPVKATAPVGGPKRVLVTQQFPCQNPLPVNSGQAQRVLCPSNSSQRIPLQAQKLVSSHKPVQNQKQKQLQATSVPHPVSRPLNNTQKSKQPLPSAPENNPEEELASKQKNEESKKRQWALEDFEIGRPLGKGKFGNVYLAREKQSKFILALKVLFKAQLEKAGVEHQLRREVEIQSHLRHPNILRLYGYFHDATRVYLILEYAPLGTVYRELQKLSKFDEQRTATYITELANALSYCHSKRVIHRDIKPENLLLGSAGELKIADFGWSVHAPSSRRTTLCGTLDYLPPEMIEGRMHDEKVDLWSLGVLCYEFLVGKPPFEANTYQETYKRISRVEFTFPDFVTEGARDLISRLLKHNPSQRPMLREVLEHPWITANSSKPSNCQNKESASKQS
To be noted: at 1 µM.

In assay [2] the target is Aurora kinase B (Homo sapiens) (UniProt Q96GD4). To be noted: at 0.1 µM.
Aurora kinase B (Homo sapiens), sequence (Q96GD4 whole entry): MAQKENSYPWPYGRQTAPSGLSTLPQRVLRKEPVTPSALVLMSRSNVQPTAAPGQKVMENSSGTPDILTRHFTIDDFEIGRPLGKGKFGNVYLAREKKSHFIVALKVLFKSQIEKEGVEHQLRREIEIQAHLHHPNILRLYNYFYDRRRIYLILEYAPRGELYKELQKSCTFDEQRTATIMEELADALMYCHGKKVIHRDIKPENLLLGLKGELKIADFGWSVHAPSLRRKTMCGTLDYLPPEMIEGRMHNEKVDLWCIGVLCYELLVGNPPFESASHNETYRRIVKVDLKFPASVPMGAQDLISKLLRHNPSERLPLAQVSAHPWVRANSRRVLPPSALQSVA
Assay [3] has the same target. To be noted: at 1 µM.
Assay [4] has as its target T2, Aurora kinase C (Homo sapiens) (UniProt Q9UQB9).
T2 sequence (whole entry): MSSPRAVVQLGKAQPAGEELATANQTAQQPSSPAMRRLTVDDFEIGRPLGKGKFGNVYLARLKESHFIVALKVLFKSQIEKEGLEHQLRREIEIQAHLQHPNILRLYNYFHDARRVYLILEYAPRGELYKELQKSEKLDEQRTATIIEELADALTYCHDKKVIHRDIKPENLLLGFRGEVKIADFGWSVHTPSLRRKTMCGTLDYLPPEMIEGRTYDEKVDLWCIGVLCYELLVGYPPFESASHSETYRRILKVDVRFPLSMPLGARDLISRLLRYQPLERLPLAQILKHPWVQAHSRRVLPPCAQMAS
To be noted: at 0.1 µM.

Assay [5] addresses T2, Aurora kinase C (Homo sapiens). To be noted: at 1 µM.
For assay [6], the target named is Serine/threonine-protein kinase 10 (Homo sapiens) (UniProt O94804). To be noted: at 0.1 µM.
Serine/threonine-protein kinase 10 (Homo sapiens), sequence (O94804 whole entry, looked up): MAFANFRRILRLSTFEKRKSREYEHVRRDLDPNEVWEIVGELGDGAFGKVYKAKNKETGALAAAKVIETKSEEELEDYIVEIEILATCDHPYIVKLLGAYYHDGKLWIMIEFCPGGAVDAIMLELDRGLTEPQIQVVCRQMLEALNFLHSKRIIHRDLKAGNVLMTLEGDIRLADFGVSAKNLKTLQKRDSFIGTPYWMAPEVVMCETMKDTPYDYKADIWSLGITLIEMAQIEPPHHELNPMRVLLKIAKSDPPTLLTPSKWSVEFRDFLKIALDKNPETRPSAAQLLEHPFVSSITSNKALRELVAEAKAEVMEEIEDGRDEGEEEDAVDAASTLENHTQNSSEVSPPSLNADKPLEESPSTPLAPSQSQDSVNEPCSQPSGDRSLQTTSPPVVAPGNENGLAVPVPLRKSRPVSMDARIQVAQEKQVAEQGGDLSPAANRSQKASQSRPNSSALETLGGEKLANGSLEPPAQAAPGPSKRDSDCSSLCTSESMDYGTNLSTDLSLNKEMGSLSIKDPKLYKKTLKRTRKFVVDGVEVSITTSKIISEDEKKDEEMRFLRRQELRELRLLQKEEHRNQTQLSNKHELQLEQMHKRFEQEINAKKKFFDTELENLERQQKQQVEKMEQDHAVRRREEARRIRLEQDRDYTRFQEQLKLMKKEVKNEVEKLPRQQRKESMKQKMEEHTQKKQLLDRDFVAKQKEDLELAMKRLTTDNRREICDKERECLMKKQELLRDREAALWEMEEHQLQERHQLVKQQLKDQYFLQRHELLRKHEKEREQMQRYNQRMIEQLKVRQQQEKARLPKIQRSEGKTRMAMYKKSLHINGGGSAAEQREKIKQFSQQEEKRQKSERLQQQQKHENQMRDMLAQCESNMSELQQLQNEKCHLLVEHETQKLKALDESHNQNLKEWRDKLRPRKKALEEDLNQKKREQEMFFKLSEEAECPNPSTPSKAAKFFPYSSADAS
For assay [7] the target is unchanged. To be noted: at 1 µM.
For assay [8], the target named is T3, Mitogen-activated protein kinase kinase kinase kinase 2 (Homo sapiens) (UniProt Q12851).
T3 sequence (whole entry): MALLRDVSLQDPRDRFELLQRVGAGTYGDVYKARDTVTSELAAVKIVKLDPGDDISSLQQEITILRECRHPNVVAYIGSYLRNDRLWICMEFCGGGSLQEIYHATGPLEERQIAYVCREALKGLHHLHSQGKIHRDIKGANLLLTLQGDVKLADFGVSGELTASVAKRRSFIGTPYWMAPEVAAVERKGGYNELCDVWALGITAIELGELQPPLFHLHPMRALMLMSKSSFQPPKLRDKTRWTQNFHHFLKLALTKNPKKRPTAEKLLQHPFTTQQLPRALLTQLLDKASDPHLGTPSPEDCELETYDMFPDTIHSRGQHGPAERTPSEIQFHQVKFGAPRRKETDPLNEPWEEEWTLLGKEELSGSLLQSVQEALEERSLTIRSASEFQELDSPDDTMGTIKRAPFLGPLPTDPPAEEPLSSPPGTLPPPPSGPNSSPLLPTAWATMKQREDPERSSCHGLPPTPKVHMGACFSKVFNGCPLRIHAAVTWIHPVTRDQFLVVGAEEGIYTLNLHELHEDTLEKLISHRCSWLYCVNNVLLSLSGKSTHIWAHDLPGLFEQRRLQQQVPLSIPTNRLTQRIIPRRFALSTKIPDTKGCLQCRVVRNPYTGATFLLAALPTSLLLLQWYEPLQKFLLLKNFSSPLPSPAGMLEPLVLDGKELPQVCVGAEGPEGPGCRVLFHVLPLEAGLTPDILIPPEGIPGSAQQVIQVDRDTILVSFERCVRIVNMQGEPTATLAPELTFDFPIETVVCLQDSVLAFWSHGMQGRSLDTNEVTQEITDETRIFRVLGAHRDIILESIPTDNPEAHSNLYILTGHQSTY
To be noted: at 0.1 µM.

In assay [9] the target is T3, Mitogen-activated protein kinase kinase kinase kinase 2 (Homo sapiens). To be noted: at 1 µM.
Assay [10] deals with Mitogen-activated protein kinase kinase kinase kinase 4 (Homo sapiens) (UniProt O95819). To be noted: at 0.1 µM.
Mitogen-activated protein kinase kinase kinase kinase 4 (Homo sapiens), sequence (O95819 2-1239 limits assumed): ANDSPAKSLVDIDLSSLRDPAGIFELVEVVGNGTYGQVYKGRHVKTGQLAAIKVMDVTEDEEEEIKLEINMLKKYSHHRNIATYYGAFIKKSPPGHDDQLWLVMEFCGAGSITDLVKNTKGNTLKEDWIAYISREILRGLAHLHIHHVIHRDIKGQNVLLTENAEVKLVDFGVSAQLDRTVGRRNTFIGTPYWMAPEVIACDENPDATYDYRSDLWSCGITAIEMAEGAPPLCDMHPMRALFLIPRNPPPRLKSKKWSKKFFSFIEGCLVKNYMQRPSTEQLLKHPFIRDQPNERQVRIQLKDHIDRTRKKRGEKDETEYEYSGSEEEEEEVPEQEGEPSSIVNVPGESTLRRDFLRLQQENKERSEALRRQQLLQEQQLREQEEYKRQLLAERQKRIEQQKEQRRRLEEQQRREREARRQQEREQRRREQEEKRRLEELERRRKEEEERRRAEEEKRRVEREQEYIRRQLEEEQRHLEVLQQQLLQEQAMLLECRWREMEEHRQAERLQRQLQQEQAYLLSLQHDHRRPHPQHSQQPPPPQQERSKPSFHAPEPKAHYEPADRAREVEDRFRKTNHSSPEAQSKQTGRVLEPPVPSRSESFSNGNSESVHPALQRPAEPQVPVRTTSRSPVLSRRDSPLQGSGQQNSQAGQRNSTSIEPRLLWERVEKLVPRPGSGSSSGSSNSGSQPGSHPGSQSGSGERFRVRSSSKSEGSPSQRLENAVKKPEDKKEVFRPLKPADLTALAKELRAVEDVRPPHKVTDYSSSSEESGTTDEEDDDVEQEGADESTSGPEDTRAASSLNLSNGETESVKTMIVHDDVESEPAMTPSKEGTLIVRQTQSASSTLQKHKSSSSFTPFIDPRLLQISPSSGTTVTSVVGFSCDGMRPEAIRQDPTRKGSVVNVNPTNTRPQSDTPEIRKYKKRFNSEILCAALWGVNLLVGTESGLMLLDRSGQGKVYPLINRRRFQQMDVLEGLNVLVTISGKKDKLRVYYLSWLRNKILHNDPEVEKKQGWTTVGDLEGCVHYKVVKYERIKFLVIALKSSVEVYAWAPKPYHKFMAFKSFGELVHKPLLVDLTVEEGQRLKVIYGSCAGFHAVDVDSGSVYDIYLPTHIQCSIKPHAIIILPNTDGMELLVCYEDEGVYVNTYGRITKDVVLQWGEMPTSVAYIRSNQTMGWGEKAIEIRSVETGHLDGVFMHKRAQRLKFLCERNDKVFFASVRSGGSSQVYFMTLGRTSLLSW
The target is the same in assay [11]. To be noted: at 1 µM.
In assay [12] the target is Dual specificity mitogen-activated protein kinase kinase 1 (Homo sapiens) (UniProt Q02750). To be noted: at 0.1 µM.
Dual specificity mitogen-activated protein kinase kinase 1 (Homo sapiens), sequence (Q02750 whole entry): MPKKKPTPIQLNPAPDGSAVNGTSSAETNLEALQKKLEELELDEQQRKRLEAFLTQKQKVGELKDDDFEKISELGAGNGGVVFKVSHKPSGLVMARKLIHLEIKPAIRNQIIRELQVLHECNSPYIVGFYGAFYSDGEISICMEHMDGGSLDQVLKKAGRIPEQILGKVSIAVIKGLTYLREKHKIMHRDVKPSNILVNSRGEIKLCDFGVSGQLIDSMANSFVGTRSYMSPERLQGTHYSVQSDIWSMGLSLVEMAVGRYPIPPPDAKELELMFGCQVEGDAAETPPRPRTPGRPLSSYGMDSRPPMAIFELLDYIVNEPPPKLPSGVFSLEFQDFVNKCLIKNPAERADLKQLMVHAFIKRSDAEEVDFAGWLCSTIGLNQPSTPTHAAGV
Assay [13] has the same target. To be noted: at 1 µM.
Assay [14] has as its target Misshapen-like kinase 1 (Homo sapiens) (UniProt Q8N4C8). To be noted: at 0.1 µM.
The target is the same in assay [15]. To be noted: at 1 µM.
Assay [16] deals with T4, Serine/threonine-protein kinase 4 (Homo sapiens) (UniProt Q13043).
T4 sequence (whole entry): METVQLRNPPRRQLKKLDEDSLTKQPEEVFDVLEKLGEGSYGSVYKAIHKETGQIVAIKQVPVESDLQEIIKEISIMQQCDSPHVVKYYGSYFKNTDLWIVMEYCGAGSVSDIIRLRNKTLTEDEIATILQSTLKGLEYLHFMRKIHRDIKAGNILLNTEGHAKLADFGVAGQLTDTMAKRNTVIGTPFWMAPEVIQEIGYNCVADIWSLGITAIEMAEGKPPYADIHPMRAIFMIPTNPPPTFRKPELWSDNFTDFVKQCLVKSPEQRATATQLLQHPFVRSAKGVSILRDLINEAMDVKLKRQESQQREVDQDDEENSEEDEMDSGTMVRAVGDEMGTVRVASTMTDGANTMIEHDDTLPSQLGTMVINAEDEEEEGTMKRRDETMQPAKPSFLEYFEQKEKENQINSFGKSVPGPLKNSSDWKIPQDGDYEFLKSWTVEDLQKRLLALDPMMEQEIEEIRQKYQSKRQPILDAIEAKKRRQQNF
To be noted: at 0.1 µM.

For assay [17], the target named is T4, Serine/threonine-protein kinase 4 (Homo sapiens). To be noted: at 1 µM.
Assay [18] addresses T5, Serine/threonine-protein kinase 3 (Homo sapiens) (UniProt Q13188).
T5 sequence (whole entry): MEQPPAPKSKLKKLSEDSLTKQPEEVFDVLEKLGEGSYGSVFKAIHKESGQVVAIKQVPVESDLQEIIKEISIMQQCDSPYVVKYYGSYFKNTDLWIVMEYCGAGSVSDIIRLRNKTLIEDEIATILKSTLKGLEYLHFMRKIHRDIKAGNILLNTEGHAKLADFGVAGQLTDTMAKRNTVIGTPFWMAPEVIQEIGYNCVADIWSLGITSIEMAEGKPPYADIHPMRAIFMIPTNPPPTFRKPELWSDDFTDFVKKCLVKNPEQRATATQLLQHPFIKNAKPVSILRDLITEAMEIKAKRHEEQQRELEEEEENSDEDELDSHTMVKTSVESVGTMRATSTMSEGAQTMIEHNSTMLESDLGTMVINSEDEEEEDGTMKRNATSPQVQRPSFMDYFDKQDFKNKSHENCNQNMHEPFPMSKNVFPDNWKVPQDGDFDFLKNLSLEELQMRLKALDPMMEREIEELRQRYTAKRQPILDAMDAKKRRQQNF
To be noted: at 0.1 µM.

The target of assay [19] is T5, Serine/threonine-protein kinase 3 (Homo sapiens). To be noted: at 1 µM.
Assay [20] has as its target Serine/threonine-protein kinase 26 (Homo sapiens) (UniProt Q9P289). To be noted: at 0.1 µM.

The structures appear in SMILES notation.

Broadly, the inhibition is the change of the read-out against control, counted positive when it falls.

Misshapen-like kinase 1 (Homo sapiens), sequence (Q8N4C8 whole entry, looked up): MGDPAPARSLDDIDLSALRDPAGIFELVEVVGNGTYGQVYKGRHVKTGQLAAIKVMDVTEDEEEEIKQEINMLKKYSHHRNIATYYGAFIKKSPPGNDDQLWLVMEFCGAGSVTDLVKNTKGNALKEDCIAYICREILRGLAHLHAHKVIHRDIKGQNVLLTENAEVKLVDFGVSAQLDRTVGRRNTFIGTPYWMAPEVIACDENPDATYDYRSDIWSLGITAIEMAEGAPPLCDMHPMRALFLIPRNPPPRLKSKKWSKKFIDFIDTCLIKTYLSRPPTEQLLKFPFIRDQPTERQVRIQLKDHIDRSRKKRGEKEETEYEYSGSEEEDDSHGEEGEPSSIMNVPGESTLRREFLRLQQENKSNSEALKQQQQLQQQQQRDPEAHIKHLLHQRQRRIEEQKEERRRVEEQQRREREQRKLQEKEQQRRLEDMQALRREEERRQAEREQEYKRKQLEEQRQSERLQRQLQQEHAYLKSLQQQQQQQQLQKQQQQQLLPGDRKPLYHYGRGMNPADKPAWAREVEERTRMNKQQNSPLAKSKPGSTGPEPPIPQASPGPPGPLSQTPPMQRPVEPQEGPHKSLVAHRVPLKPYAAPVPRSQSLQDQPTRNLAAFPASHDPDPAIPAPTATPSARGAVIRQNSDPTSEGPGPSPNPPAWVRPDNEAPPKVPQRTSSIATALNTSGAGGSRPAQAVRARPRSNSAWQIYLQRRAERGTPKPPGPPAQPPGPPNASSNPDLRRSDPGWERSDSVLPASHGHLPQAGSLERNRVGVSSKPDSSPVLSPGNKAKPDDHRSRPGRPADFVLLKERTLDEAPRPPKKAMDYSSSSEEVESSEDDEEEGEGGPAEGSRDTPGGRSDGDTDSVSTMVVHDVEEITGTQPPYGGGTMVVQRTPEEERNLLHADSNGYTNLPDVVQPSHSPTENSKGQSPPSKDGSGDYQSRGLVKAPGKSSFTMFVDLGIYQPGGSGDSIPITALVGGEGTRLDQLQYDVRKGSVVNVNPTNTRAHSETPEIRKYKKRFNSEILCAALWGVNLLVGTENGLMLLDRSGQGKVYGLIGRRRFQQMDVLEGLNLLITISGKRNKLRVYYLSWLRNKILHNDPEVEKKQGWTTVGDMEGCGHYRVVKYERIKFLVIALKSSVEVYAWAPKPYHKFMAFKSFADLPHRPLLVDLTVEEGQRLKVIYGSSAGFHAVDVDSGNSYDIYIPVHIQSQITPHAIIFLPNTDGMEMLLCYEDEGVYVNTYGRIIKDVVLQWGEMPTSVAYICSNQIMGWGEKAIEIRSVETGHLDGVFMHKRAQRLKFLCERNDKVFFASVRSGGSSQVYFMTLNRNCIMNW
Serine/threonine-protein kinase 26 (Homo sapiens), sequence (Q9P289 2-416 limits assumed): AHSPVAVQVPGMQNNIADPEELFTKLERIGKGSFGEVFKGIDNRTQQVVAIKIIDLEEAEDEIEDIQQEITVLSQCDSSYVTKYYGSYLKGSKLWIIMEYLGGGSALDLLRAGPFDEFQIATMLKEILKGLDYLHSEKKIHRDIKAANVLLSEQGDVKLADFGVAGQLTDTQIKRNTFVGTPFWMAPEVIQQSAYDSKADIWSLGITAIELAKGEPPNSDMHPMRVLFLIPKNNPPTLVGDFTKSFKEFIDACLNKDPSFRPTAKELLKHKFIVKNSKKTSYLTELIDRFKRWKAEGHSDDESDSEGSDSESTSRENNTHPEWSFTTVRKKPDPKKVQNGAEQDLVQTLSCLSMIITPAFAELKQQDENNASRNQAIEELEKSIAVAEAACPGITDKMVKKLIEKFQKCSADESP

Turning to `CCn1c(-c2nonc2N)nc2c(C#CC(C)(C)O)ncc(OC[C@@H]3CCCN3)c21`, the inhibition in [1] was 1.08%; in [2], -1.36%; in [3], 0.87%; in [4] it was 1.23%; in assay [5] it was 1.45%; in assay [6], -0.11%. The inhibition came to 5.64% in assay [7]; 2.41% in assay [8]; 3.31% in [9]; 0.39% in assay [10]; 2.54% in assay [11]; 1.6% in [12]. The inhibition in [13] amounted to 0.19%; in assay [14], 0.63%; in assay [15], 0.93%; in [16] it was 0.46%; in assay [17], 2.14%; in assay [18], 0.87%. Moreover, the inhibition in [19] turned out to be 2.41%; in [20], 0.78%.
For the compound `NS(=O)(=O)c1ccc(N/C=C2\C(=O)Nc3ccc4ncsc4c32)cc1`, the inhibition in [1] was determined as 80.2%; in assay [2], 19.6%; in [3], 55.2%; in [4], 22.5%; in [5], 79.2%; in assay [6], 5.85%. The inhibition in assay [7] stood at 16.2%; in assay [8], 12.8%; in [9], 52.1%; in assay [10], 55.1%; in assay [11], 76.9%; in assay [12] it was 8.75%. The inhibition in [13] worked out at 42.9%; in assay [14], 45.2%; in [15], 76.9%; in assay [16], 70.2%; in [17] it was 75.2%; in [18], 65.1%. The figures for the inhibition in assay [19] and in assay [20] were 73.7% and 42.6%, respectively.
For the compound `COc1cc(C=NNc2ncnc3c2cnn3Cc2ccccc2)ccc1O`, the inhibition in assay [1] was 25.6%; in [2], 2.52%; in assay [3], 34.4%; in [4], 1.25%; in assay [5] it was 10.6%; in assay [6], -4.65%. The inhibition in [7] is 5.71%; in [8] it was 0.89%; in assay [9], 4.63%; in [10] it was -1.52%; in assay [11], 7.51%; in [12] it was -3.29%. Further, the inhibition is -4.65% in assay [13]; -2.43% in [14]; 5.48% in [15]; -3.73% in [16]; -2.3% in assay [17]; -4.05% in [18]. Moreover, the results for the inhibition in [19] and in assay [20] were -0.82% and 1.58%, respectively.
In the case of `Fc1ccc(-c2ncn(C3CCNCC3)c2-c2ccnc(Oc3ccccc3)n2)cc1`, the inhibition is -2.89% in assay [1]; -0.82% in [2]; 1.75% in [3]; -4.42% in assay [4]; -1.24% in assay [5]; 6.38% in assay [6]. For the same compound, the inhibition in assay [7] turned out to be 8.33%; in [8] it was 1.61%; in assay [9], 4.65%; in [10] it was 1.76%; in [11], 6.15%; in assay [12], 1.34%. The inhibition in assay [13] turned out to be 3.93%; in assay [14], 2.7%; in [15], 6.65%; in assay [16], 0.94%; in assay [17], 1.85%; in assay [18], 1.01%. The results for the inhibition in assay [19] and in assay [20] were 2.48% and -0.85%, respectively.
Consider `COc1cccc(COc2cc(-n3cnc4ccccc43)sc2C(N)=O)c1`, for which the inhibition in assay [1] is 2.21%; in assay [2], -1.57%; in [3], 1.15%; in [4], 1.58%; in assay [5] it was 3.73%; in assay [6], 4.63%. The inhibition in assay [7] amounted to 39.4%; in assay [8] it was 1.4%; in assay [9], 7.04%; in assay [10], 1.37%; in assay [11], 18.5%; in [12] it was 0.36%. Also, the inhibition is 0.58% in [13]; 3.1% in [14]; 16.3% in assay [15]; -1.11% in [16]; 2.62% in assay [17]; 0.35% in assay [18]. Further, the inhibition worked out at 1.4% in assay [19] and 1.25% in assay [20].
Take `COc1cccc(-n2ncc3c(N/N=C/c4ccncc4)ncnc32)c1`: the inhibition was found to be 73.8% in assay [1]; 7.94% in assay [2]; 43.1% in [3]; 7.33% in assay [4]; 61.4% in assay [5]; 5.83% in assay [6]. Moreover, the inhibition was 33.5% in assay [7]; 2.12% in assay [8]; 7.06% in assay [9]; 20.1% in [10]; 67.7% in assay [11]; 7.89% in [12]. Further, the inhibition in [13] was 7.23%; in [14], 16.2%; in assay [15] it was 55.4%; in [16], 9.07%; in [17], 12.8%; in assay [18], 5.41%. Besides, the inhibition was determined as 10.7% in assay [19] and 0.95% in assay [20].
Consider `NS(=O)(=O)c1ccc(-c2ccc3c(NC(=O)C4CC4)n[nH]c3c2)cc1`, for which the inhibition turned out to be 15.3% in [1]; 3.22% in [2]; 0.63% in assay [3]; 1.15% in [4]; 14.4% in [5]; 4.04% in [6]. Besides, the inhibition in assay [7] was 5.59%; in assay [8], -0.26%; in assay [9], 2.11%; in [10], 3.77%; in assay [11] it was 5.23%; in assay [12] it was 1.7%. Moreover, the inhibition in assay [13] is 2%; in assay [14], 3.12%; in [15], 4.48%; in assay [16], 3.07%; in [17], 5.91%; in [18] it was 4.35%. Also, the inhibition in [19] was determined as 5.17%; in assay [20], 0.02%.

Source of the values: ChEMBL document CHEMBL1961873, “Compounds: GSK PKIS; Assays: Nanosyn kinase panel” (2012).
